# Source: PubChem BioAssay AID624137 (Broad Institute, 2012)
# About 360 (1.2%) of roughly 31,000 compounds were called active. How the calls were made is not given here. Many of the other results were omitted from the sample, so actives are more common in it than they were.
# Target: DNA-binding protein inhibitor ID-4 (Homo sapiens) (UniProt P47928)
# Experiment: PubChem AID 624137;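 further: a binder raises fluorescence above local background on the spot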
# Conditions: small molecule microarray, Flag-ID4 binding, fluorescence F/B
# Chain of DNA-binding protein inhibitor ID-4 (Homo sapiens) (P47928 whole entry, looked up): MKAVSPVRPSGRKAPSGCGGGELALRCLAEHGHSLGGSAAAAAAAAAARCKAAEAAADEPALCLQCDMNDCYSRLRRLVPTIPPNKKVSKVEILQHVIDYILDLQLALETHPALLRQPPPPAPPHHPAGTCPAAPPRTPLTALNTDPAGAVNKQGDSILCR
row,Structure (SMILES),outcome
1,COC(/C=C/CC/C=C/C(=O)O)C(O)C(C)C(O)/C(C)=C/C(C)C(=O)CCCC1CC(=O)NC(=O)C1 (stereo not given),inactive
2,c1cncc(CNCCc2c[nH]c3ccccc23)c1,active
3,COc1ccc2[nH]cc(CCNCc3ccc(Br)cc3)c2c1,inactive
4,Cc1cc(OCc2cc(C(=O)O)oc2C)c2c3c(c(=O)oc2c1)CCCC3,inactive
5,Cc1ccc(OC(=O)N(C)C[C@@H]2OCc3cnnn3CCCC(=O)N([C@H](C)CO)C[C@@H]2C)cc1,inactive
